MCL1-BIM inh: disrupts human MCL1 binding to BIM-BH3 peptide. GST-MCL1 / FITC-Bim-BH3 fluorescence polarization. inhibition, % at 10.9 µM. Q07820. AID 2057. actives 0.68% (n = 320,000);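 active = inhibition above the mean inhibition of all tested compounds plus 3 SD, set per campaign, cut at about 40% in these data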;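 note: higher means more loss of mP so more displacement of Bim peptide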
GLD-1 RNA inh: GLD-1-TGE RNA interaction inhibition (C. elegans); Q17339; purified GLD-1 + fluorescein TGE RNA, fluorescence polarization; inhibition, % at 5.96 µM; actives 0.44% (n = 320,000);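 active = percent inhibition above a per-plate cutoff, the plate mean of test compounds plus 3 SD, cut at about 30% in these data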
Target sequence (Q17339 whole entry, looked up): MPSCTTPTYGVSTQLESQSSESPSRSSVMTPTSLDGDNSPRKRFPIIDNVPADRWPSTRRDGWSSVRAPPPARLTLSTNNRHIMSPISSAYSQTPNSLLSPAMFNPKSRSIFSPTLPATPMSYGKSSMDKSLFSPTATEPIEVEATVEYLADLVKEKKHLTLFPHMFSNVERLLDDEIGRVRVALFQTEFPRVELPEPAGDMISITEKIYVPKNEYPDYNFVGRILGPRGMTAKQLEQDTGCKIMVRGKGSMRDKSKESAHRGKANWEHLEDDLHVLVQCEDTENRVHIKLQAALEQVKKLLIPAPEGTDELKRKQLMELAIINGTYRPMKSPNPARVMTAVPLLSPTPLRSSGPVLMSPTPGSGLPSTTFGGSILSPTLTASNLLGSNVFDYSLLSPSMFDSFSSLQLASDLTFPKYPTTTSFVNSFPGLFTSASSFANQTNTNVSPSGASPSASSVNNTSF
EBV gp42 block: inhibitors of Epstein-Barr virus glycoprotein 42 | Q1HVG2 | Fluorescence polarization binding assay, mP read-out | inhibition, % (tested at 21.74 µM) | actives 0.42% (n = 220,000) | AID 1085; in the data active = inhibition above about 50%
E coli Lon inh: inhibitors of E. coli Lon protease; P0A9M0; purified E. coli Lon protease, fluorescence polarization; inhibition, % at 7.94 µM; actives 0.42% (n = 360,000); in the data active = inhibition above about 13%, passing the limit was not always enough
MEX-5 binding: C. elegans MEX-5 TCR-2 RNA binding activity; Q9XUB2; MEX-5/FITC-TCR2 RNA binding, fluorescence polarization; hits give low values; activity score (negative = inhibition of binding), % at 10 µM; actives 0.38% (n = 300,000); AID 1832;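 active = inhibition past about -25% in most replicates, and total fluorescence under double the plate's negative control median, limit read from the data; inconclusive = replicates evenly split on the limit, or fluorescence at least double controls; inactive = too little inhibition in most replicates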
BCLXL inh: inhibitors of human Bcl-xL. Q07817. GST-Bcl-xL / FITC-Bim BH3 peptide fluorescence polarization. inhibition, % at 10.9 µM. actives 0.7% (n = 320,000). AID 2129;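 active = inhibition above the mean of all tested compounds plus 3 SD, cutoff set per campaign, cut at about 30% in these data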;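 note: inhibitors lower millipolarization by displacing the labeled peptide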
eLon confirm: E. coli Lon inhibition confirmation. shares compounds with E coli Lon inh. purified E. coli Lon, fluorescence polarization. inhibition, % at 7.94 µM. actives 31% (n = 1,400); in the data active = inhibition above about 16%
Hits are given with their value; n = inactive; u = inconclusive; x = no result shown; + = active, no number. Sampled rows, rich in hits. Any-hit rate of the full collection: about 1.4%.

SMILES	MCL1-BIM inh	GLD-1 RNA inh	EBV gp42 block	E coli Lon inh	MEX-5 binding	BCLXL inh	eLon confirm
COc1cc(OC)cc(C(=O)N[C@H](C(=O)OCn2nnc3ccccc3c2=O)C(C)C)c1	n	n	n	16	n	n	n
O=C(O)CC(SCC(=O)Nc1ccc(S(=O)(=O)N2CCCC2)cc1)C(=O)O (centres undefined)	n	n	n	17	n	n	n
CCOc1ccc(NC(=O)NCC2CCN(c3ccc(OC)cc3)C2)cc1 (centres undefined)	n	n	n	23	n	n	n
CC(C)N1C(=O)C(=O)N(CC(=O)N2CCc3ccccc32)C1=O	n	n	x	n	x	n	x
CCCCn1c(N)c(N(CC(C)C)C(=O)c2cc(S(=O)(=O)N3CCOCC3)ccc2Cl)c(=O)[nH]c1=O	n	n	x	n	n	n	x
COc1ccc(N/C=C\C(=O)c2ccc3c(c2)OCO3)cc1	n	n	n	n	n	n	x
COc1ccccc1N(CC(=O)NC1CCCC1)C(=O)CCC(=O)Nc1ccccn1	n	n	x	18	n	n	n
COC(=O)/C(C(C)=O)=C(/C=C/C=C/N(C)C)N(C)C	n	n	n	n	n	n	x
Cc1ccc(/C=C/C(=O)NCCCN2CCN(CCCNC(=O)/C=C/c3ccc(C)o3)CC2)o1	n	n	n	27	n	n	n
Cc1sc(NC(=O)/C=C/c2ccco2)c(C(=O)O)c1C	n	n	n	n	n	n	x
CCCCN1C(=O)/C(=C/C=C2\SCCN2C)SC1=S	x	x	n	n	n	x	x
CCC1(O)C(=O)OCc2c1cc1n(c2=O)Cc2cc3cc(O)ccc3nc2-1 (centres undefined)	x	x	x	+	x	x	+
COc1ccc(-c2nc3c(C)cc(Br)cn3c2Cc2ccc(C)cc2)cc1OC	x	x	x	28	x	x	n
N#CC(CCc1ccc([N+](=O)[O-])cc1)(CCc1ccc([N+](=O)[O-])cc1)C(N)=O	x	x	x	52	x	x	31
CCCCCCc1cc2cc(S(=O)(=O)c3ccc(F)c(Cl)c3)c(=O)oc2cc1O	n	97	n	84	n	n	n
O=C(Cn1nc(-c2ccc(Cl)cc2)c2ccccc2c1=O)Nc1cccnc1	n	n	n	18	n	n	n
O=C1/C(=C\c2ccc(O)cc2)SC(=S)N1Cc1ccccc1	n	n	x	n	n	n	x
CCOC(=O)CCNC(=O)N1CCCC(Cc2ccccc2)(C(=O)OCC)C1 (centres undefined)	n	n	x	n	n	n	x
COC(=O)c1cc(NS(=O)(=O)c2cccs2)cc(NS(=O)(=O)c2cccs2)c1	x	x	x	125	x	x	n
CN(C)Cc1ccccc1-c1cccc2nccn12	x	x	x	16.9	x	x	n
OCC1(Cc2cccc(C(F)(F)F)c2)CCN(Cc2cc3ccccc3o2)CC1	n	n	n	12.3	n	n	n
NC(=O)c1c(NC(=O)CSc2nnc(Cc3ccccc3)n2Cc2ccco2)sc2c1CCC2	n	n	n	22	n	n	n
O=C(CSc1nnc(CNC(=O)c2cccs2)o1)Nc1ccc(F)cc1F	n	n	x	n	x	n	x
CCc1csc(CNC(=O)C2CCC(=O)N(Cc3cccc(OC)c3)C2)n1 (centres undefined)	x	x	x	n	x	x	x
CCCCCC(C)NC(=O)c1cc(S(=O)(=O)N2CCCCC2)ccc1N1CCOCC1 (centres undefined)	n	n	x	22.0	x	n	n
SMILES	MCL1-BIM inh	GLD-1 RNA inh	EBV gp42 block	E coli Lon inh	MEX-5 binding	BCLXL inh	eLon confirm
Cc1ccc(NC(=O)CSc2nnc(-c3ccco3)c(-c3ccco3)n2)cc1	n	n	n	161	n	n	n
CCCc1nn2c(N)c(/C=C3\C=Nc4ccccc43)c(=O)nc2s1	n	n	n	n	n	n	x
CC1(OC(=O)C2CCCC2)C(=O)C=C2C=C(c3ccsc3)OC=C2C1=O (centres undefined)	n	n	n	n	n	n	x
CCCCC1=CC2=C(c3ccco3)C(=O)C(C)(OC(=O)c3ccc(OC)cc3)C(=O)C2=CN1CC(C)C (centres undefined)	n	n	n	n	n	n	x
Cc1cc(Br)cn2c(Cc3ccsc3)c(C3CCCCC3)nc12	x	x	x	50	x	x	53
O=C(c1ccco1)N1CCN(CCCCN2C(=O)c3ccccc3C2=O)CC1	n	n	n	n	n	n	x
O=C(COC(=O)c1ccc2ncsc2c1)Nc1ccccc1Br	n	n	x	n	x	n	x
CCN(C(=O)COC(=O)C(c1ccccc1)c1ccccc1)c1c(N)n(Cc2ccccc2)c(=O)[nH]c1=O	x	x	x	25	x	x	n
O=C(CN1CCc2cc3c(cc2C1)OCCCO3)Nc1c(F)cccc1F	n	n	x	n	n	n	x
O=C(NCCN1CCOCC1)c1c(O)nc2sccn2c1=O	n	n	x	n	n	n	x
CC(=O)C1=C(O)C(=O)N(c2ccc(Br)cn2)C1c1ccc(F)cc1 (centres undefined)	n	n	n	28	n	n	n
Cc1cnc(NCCc2ccccc2)s1	x	x	x	n	n	x	x
COc1ccc(CNc2nc3ccccc3n2C)c(OC)c1	n	n	n	n	n	n	x
CN(C(=O)c1nn(C)c2c1CS(=O)(=O)c1ccccc1-2)c1cccc(Cl)c1	n	n	x	n	n	n	x
F[B-](F)(F)c1cncc2ccccc12	x	x	x	42	x	x	38
O=C(/C=C/c1ccc(F)cc1)NCCCN1CCN(CCCNC(=O)/C=C/c2ccc(F)cc2)CC1	n	n	n	n	n	n	x
Cc1cc(O)c(C=Nc2ccc(N3CCOCC3)cc2)c(C)c1Cl	n	n	x	n	n	n	x
CCOc1ncccc1C(=O)Nc1cccc(-n2cnnn2)c1C	x	n	x	n	x	x	x
CCCCC1=CC2=C(c3ccco3)C(=O)C(C)(OC(=O)c3ccc(OC)cc3)C(=O)C2=CN1Cc1ccco1 (centres undefined)	n	n	n	n	n	n	x
CC(=O)Nc1cc(Cl)ccc1OS(=O)(=O)c1ccc(C)cc1	n	n	n	45	n	n	n
Cc1ccc2nc(-c3ccc(C#N)cc3)c(Cc3cccc(Cl)c3)n2c1	x	x	x	n	x	x	x
CCOc1ccccc1C(=O)NCCC(=O)O	n	n	n	17	n	n	n
CCN(CC(=O)NCc1ccc(F)cc1)C(=O)CN1CCN(c2ccc(OC)cc2)CC1	n	n	x	n	n	n	x
CC(C)(C)C(=O)[C@@H]1[C@@H]2C(=O)N(c3ccc4c(c3)OCCO4)C(=O)[C@@H]2C2c3ccccc3C=CN21 (some centres undefined)	n	n	n	n	n	n	x
Cc1ccc(OCCNC(=O)c2cc(C3CC3)nc3c2cnn3C(C)C)cc1	n	n	x	+	x	n	n
CCCCN1C(=O)C(=O)N(CC(=O)N2CCc3ccccc32)C1=O	n	n	x	17	x	n	n
Cc1c(Cl)cccc1NS(=O)(=O)c1c(C(=O)N2CCOCC2)c(C)n(C)c1C	n	n	x	n	n	n	x

Assay outcomes (PubChem BioAssay)
